Columns and labels:
Assay in all cases: DAPPL (digital affinity profiling via proximity ligation, sequencing); 10 mM Tris-HCl pH 7.5, 50 mM NaCl, 1 mM DTT, 4% glycerol, room temperature, 30 min; GST-TFs on glutathione beads, 16-mer random dsDNA library, 0.1% formaldehyde crosslink after washing; high values mean tight binding
Details in all cases: protein: recombinant; tags: N-terminal GST; dsDNA, one strand shown
ELK4 = molecular target: T1, ELK4 (Homo sapiens, UniProt P28324-2 1-405)
T1 sequence: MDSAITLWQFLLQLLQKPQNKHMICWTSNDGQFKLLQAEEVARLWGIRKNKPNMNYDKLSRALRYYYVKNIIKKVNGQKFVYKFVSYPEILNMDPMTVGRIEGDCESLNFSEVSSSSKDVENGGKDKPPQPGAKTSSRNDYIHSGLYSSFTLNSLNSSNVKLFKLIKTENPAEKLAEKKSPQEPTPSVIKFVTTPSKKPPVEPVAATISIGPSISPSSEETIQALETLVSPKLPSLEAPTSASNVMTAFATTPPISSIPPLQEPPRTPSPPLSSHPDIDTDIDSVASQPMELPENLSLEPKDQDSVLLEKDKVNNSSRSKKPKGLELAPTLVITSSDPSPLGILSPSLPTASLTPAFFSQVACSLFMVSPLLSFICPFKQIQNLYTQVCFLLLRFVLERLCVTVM
Method in brief: (§1)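 Binding signal is defined as a hexamer's read frequency for one factor over its frequency for the tag-only sample. To obtain reads, GST-fused human transcription factors were expressed in yeast, captured on glutathione beads, barcoded with DNA and pooled with that sample. Pools met 200 nmole of a 16-mer random double-stranded DNA library in Tris/NaCl/DTT/glycerol buffer for 30 min at room temperature before washing, 0.1% formaldehyde crosslinking, proximity ligation (BsaI/T4 ligase, 1 h, 37 °C), PCR and Illumina NextSeq500 sequencing.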

ELF3 = molecular target: T2, ELF3 (Homo sapiens, UniProt P78545 1-371)
T2 sequence: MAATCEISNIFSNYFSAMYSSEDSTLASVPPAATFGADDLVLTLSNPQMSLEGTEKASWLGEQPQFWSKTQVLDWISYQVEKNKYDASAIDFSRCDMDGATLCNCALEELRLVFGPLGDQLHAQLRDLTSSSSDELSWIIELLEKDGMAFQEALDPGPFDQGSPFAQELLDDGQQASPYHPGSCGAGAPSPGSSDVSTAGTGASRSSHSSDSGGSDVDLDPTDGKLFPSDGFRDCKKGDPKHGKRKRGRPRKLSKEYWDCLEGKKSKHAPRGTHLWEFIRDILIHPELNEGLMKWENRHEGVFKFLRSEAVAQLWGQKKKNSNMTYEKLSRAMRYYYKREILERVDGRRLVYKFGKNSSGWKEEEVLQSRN
Method in brief: as §1

SPDEF = molecular target: T3, SPDEF (Homo sapiens, UniProt O95238 1-335)
T3 sequence: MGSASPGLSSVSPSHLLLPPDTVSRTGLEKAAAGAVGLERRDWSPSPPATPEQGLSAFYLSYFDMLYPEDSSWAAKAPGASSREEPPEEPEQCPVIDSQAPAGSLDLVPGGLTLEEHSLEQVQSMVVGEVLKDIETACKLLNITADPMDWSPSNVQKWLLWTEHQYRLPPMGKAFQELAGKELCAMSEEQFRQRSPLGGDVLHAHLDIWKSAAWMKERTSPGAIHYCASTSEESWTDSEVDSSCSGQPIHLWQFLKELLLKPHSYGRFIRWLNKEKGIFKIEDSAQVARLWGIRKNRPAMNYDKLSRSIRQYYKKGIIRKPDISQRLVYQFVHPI
Method in brief: as §1

ETV7 = molecular target: T4, ETV7 (Homo sapiens, UniProt Q9Y603 1-341)
T4 sequence: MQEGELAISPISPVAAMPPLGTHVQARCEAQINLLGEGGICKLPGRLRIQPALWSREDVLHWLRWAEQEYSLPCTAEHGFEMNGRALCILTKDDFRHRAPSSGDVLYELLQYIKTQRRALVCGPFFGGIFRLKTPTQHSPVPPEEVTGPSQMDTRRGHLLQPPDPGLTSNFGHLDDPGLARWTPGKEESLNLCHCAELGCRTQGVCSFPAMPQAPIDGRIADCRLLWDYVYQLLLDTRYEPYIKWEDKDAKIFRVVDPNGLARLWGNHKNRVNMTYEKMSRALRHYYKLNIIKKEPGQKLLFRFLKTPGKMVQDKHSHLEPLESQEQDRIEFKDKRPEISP
Method in brief: as §1

ETV2 = molecular target: T5, ETV2 (Homo sapiens, UniProt O00321 1-342)
T5 sequence: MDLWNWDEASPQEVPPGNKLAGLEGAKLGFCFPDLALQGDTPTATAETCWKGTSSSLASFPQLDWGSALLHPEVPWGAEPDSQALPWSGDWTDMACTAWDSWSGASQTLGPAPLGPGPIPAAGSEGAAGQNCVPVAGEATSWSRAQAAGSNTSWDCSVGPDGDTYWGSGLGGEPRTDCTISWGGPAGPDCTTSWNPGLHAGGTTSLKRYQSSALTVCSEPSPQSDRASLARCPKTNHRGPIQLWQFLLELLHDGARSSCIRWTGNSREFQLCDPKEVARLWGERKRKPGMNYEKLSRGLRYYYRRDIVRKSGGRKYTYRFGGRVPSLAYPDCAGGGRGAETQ
Method in brief: as §1

CRX = CRX (Homo sapiens, UniProt O43186 1-299)
Method in brief: as §1

Sequence of CRX (O43186 whole entry): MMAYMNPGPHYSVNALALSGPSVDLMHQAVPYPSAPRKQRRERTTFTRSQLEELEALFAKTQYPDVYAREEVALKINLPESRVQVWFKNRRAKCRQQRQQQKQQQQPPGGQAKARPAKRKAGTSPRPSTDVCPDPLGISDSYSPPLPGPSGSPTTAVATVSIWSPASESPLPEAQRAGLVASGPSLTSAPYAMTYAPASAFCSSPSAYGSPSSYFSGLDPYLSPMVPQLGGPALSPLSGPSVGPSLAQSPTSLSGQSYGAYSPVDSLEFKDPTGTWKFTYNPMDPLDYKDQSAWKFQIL

Sequence | binding signal (ELK4) | binding signal (ELF3) | binding signal (SPDEF) | binding signal (ETV7) | binding signal (ETV2) | binding signal (CRX)
TTGCCG | 1 fold enrichment (6-mer frequency, TF over GST control) | 1.09 fold enrichment (6-mer frequency, TF over GST control) | 1.13 fold enrichment (6-mer frequency, TF over GST control) | 1.22 fold enrichment (6-mer frequency, TF over GST control) |  | 
ATGCCG | 1.15 fold enrichment (6-mer frequency, TF over GST control) |  | 1.13 fold enrichment (6-mer frequency, TF over GST control) |  |  | 
CATCCA | 1.07 fold enrichment (6-mer frequency, TF over GST control) |  |  |  |  | 
CGCCCG | 1.09 fold enrichment (6-mer frequency, TF over GST control) | 1.14 fold enrichment (6-mer frequency, TF over GST control) | 1.1 fold enrichment (6-mer frequency, TF over GST control) | 1.08 fold enrichment (6-mer frequency, TF over GST control) |  | 
GGGTTC | 1 fold enrichment (6-mer frequency, TF over GST control) | 1.02 fold enrichment (6-mer frequency, TF over GST control) | 1.14 fold enrichment (6-mer frequency, TF over GST control) |  |  | 
AACTGA |  | 1.12 fold enrichment (6-mer frequency, TF over GST control) |  | 1.05 fold enrichment (6-mer frequency, TF over GST control) | 1.07 fold enrichment (6-mer frequency, TF over GST control) | 
CGCGAC | 1.14 fold enrichment (6-mer frequency, TF over GST control) | 1.05 fold enrichment (6-mer frequency, TF over GST control) | 1.08 fold enrichment (6-mer frequency, TF over GST control) |  | 1.34 fold enrichment (6-mer frequency, TF over GST control) | 
GCTGCG |  | 1.03 fold enrichment (6-mer frequency, TF over GST control) | 1.02 fold enrichment (6-mer frequency, TF over GST control) | 1.19 fold enrichment (6-mer frequency, TF over GST control) |  | 
AGCTGT | 1.04 fold enrichment (6-mer frequency, TF over GST control) |  |  |  | 1.07 fold enrichment (6-mer frequency, TF over GST control) | 1.02 fold enrichment (6-mer frequency, TF over GST control)
CATACC |  | 1 fold enrichment (6-mer frequency, TF over GST control) | 1.14 fold enrichment (6-mer frequency, TF over GST control) | 1.03 fold enrichment (6-mer frequency, TF over GST control) | 1.16 fold enrichment (6-mer frequency, TF over GST control) | 
TGCGGC |  | 1.33 fold enrichment (6-mer frequency, TF over GST control) |  | 1.07 fold enrichment (6-mer frequency, TF over GST control) |  | 
GGACTC | 1.04 fold enrichment (6-mer frequency, TF over GST control) |  |  |  | 1.01 fold enrichment (6-mer frequency, TF over GST control) | 
AGTGTC |  | 1.11 fold enrichment (6-mer frequency, TF over GST control) | 1.05 fold enrichment (6-mer frequency, TF over GST control) | 1.16 fold enrichment (6-mer frequency, TF over GST control) | 1.02 fold enrichment (6-mer frequency, TF over GST control) | 
ATAAGG |  | 1.1 fold enrichment (6-mer frequency, TF over GST control) | 1.05 fold enrichment (6-mer frequency, TF over GST control) |  | 1.02 fold enrichment (6-mer frequency, TF over GST control) | 1.28 fold enrichment (6-mer frequency, TF over GST control)
CTGCGG |  | 1.2 fold enrichment (6-mer frequency, TF over GST control) |  | 1.18 fold enrichment (6-mer frequency, TF over GST control) | 1.25 fold enrichment (6-mer frequency, TF over GST control) | 
GTGTCC |  | 1.22 fold enrichment (6-mer frequency, TF over GST control) | 1.34 fold enrichment (6-mer frequency, TF over GST control) | 1.22 fold enrichment (6-mer frequency, TF over GST control) | 1.19 fold enrichment (6-mer frequency, TF over GST control) | 
ACGGCA |  | 1.1 fold enrichment (6-mer frequency, TF over GST control) | 1.11 fold enrichment (6-mer frequency, TF over GST control) |  |  | 
AGTATG |  | 1.08 fold enrichment (6-mer frequency, TF over GST control) |  | 1.12 fold enrichment (6-mer frequency, TF over GST control) |  | 
CACGGA | 1.05 fold enrichment (6-mer frequency, TF over GST control) | 1.09 fold enrichment (6-mer frequency, TF over GST control) | 1.25 fold enrichment (6-mer frequency, TF over GST control) |  |  | 
TAACCG |  | 1.04 fold enrichment (6-mer frequency, TF over GST control) | 1.1 fold enrichment (6-mer frequency, TF over GST control) | 1.02 fold enrichment (6-mer frequency, TF over GST control) | 1.2 fold enrichment (6-mer frequency, TF over GST control) | 1.1 fold enrichment (6-mer frequency, TF over GST control)
AGGAAC |  | 1.04 fold enrichment (6-mer frequency, TF over GST control) | 1.05 fold enrichment (6-mer frequency, TF over GST control) |  | 1.15 fold enrichment (6-mer frequency, TF over GST control) | 
CGATGT |  | 1.11 fold enrichment (6-mer frequency, TF over GST control) | 1.12 fold enrichment (6-mer frequency, TF over GST control) | 1.14 fold enrichment (6-mer frequency, TF over GST control) | 1.07 fold enrichment (6-mer frequency, TF over GST control) | 
TGTGGC | 1.16 fold enrichment (6-mer frequency, TF over GST control) | 1.02 fold enrichment (6-mer frequency, TF over GST control) |  | 1.01 fold enrichment (6-mer frequency, TF over GST control) | 1.23 fold enrichment (6-mer frequency, TF over GST control) | 
TACGGT | 1.02 fold enrichment (6-mer frequency, TF over GST control) | 1.11 fold enrichment (6-mer frequency, TF over GST control) | 1.1 fold enrichment (6-mer frequency, TF over GST control) | 1.08 fold enrichment (6-mer frequency, TF over GST control) | 1.07 fold enrichment (6-mer frequency, TF over GST control) | 1.03 fold enrichment (6-mer frequency, TF over GST control)
TCGTCA |  |  | 1.06 fold enrichment (6-mer frequency, TF over GST control) |  | 1.02 fold enrichment (6-mer frequency, TF over GST control) | 
GTTACG | 1.03 fold enrichment (6-mer frequency, TF over GST control) |  | 1.04 fold enrichment (6-mer frequency, TF over GST control) | 1.02 fold enrichment (6-mer frequency, TF over GST control) | 1.22 fold enrichment (6-mer frequency, TF over GST control) | 
CGCTAT | 1.07 fold enrichment (6-mer frequency, TF over GST control) | 1.01 fold enrichment (6-mer frequency, TF over GST control) | 1.1 fold enrichment (6-mer frequency, TF over GST control) | 1.25 fold enrichment (6-mer frequency, TF over GST control) | 1.15 fold enrichment (6-mer frequency, TF over GST control) | 
ACGATG |  | 1.17 fold enrichment (6-mer frequency, TF over GST control) | 1.14 fold enrichment (6-mer frequency, TF over GST control) | 1.2 fold enrichment (6-mer frequency, TF over GST control) | 1.14 fold enrichment (6-mer frequency, TF over GST control) | 
CGGAAC |  | 1.11 fold enrichment (6-mer frequency, TF over GST control) | 1.32 fold enrichment (6-mer frequency, TF over GST control) |  | 1.14 fold enrichment (6-mer frequency, TF over GST control) | 
CGTCGC |  | 1.1 fold enrichment (6-mer frequency, TF over GST control) | 1.24 fold enrichment (6-mer frequency, TF over GST control) | 1.23 fold enrichment (6-mer frequency, TF over GST control) | 1.2 fold enrichment (6-mer frequency, TF over GST control) | 

Reference: publication PMC7862700, “An all-to-all approach to the identification of sequence-specific readers for epigenetic DNA modifications on cytosine”
